# Biological target: T1, Aspartate--tRNA(Asp/Asn) ligase (Mycobacterium tuberculosis (strain ATCC 25618 / H37Rv)) (UniProt P9WFW3); note: in the data most compounds retested in dose-response had high values
# T1 sequence (whole entry): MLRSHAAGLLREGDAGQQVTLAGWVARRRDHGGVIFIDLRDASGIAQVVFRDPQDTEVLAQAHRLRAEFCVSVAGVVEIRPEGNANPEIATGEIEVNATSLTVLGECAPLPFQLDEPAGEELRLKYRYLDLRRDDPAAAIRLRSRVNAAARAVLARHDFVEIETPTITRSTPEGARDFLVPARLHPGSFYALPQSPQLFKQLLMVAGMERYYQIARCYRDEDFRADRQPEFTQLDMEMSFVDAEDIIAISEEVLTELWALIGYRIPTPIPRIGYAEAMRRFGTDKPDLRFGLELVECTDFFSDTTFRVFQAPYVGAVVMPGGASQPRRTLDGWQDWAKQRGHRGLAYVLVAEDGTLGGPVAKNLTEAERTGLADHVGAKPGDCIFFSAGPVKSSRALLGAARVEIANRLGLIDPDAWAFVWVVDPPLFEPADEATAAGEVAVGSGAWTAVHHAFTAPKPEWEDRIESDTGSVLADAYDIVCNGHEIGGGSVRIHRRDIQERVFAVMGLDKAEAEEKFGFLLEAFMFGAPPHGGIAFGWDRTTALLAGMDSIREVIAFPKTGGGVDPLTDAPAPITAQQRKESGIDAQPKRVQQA
# Test: Assay for Asp RNA synthetase-1 from Mycobacterium tuberculosis
# Format: functional
# Set-up: scale not given: direction of the effect not stated beside the values
# Details: 30 µM
row,SMILES,Percent Effect [%]
1,CC1=N[C@@]2(CC[C@@H]3CN(Cc4ccccc4F)C[C@@H]32)C(=O)N1CC1CC1,-6.8
2,Cc1noc(C2CCN(C(=O)c3ccc(N(C)C)nc3)CC2)n1,-4.17
3,Nc1nccc(N2CCCC(CO)(CCOc3ccccc3)C2)n1 (stereo not given),9.3
4,CC(C)OCCCN1CCCC(c2nc3ccccc3n2C(C)C)C1 (stereo not given),6.04
5,CC(C)c1ccc(O)c(C(=O)N2CCN(Cc3cscn3)CC2)c1,-0.175
6,O=C(Nc1cccc(N2CCCC2)c1)C1CCCN1c1nccs1 (stereo not given),1.21
7,Cc1ncc(CNCC2CCCN2c2cccnn2)s1 (stereo not given),0.684
8,COc1cc(S(=O)(=O)N2CCc3ccc(F)cc32)cc(C(=O)O)c1OC,1.4
9,CN(Cc1ccsc1)C(=O)c1cccc(F)c1,-5.62
10,CC(C)c1cc(NC(=O)CN2CCC(N3CCCCC3)CC2)on1,0.301
11,CN(CCC(F)(F)F)C(=O)[C@H]1CSCN1C(=O)OC(C)(C)C,-5.95
12,CCc1nc(CN(C)C2CCN(Cc3ccc(C#N)cc3F)C2)no1 (stereo not given),-1.38
13,Cn1cc(CN2C[C@@H]3COC[C@@H](C(=O)N4CCCCO4)[C@@H]3C2)cn1,-1.16
14,CC(=O)N1CCn2c(C(=O)N(C)C)cnc2C1,-2.78
15,CC(NC(=O)Cc1cccs1)c1nnc2n1CCCCC2 (stereo not given),-4.69
16,CNS(=O)(=O)Cc1ccc(CNc2cncc(-n3cccn3)n2)cc1,-0.637
17,Cc1n[nH]c(C)c1NC(=O)CN1CCn2c(nnc2C(C)C)C1,0.173
18,c1ncn(CC2CCCN(Cc3nc(C4CC4)no3)C2)n1 (stereo not given),-2.51
19,O=C(CCN1C(=O)CCC1=O)Nc1cnn(-c2ccccc2Cl)c1,2.85
20,CN(C)c1ccc(CCCNC(=O)Nc2ccc(C#N)cc2)cc1,-1.77

row,SMILES,Percent Effect [%]
1,CCOCCCNC(=O)c1cn(CC)nc1C,-4.5
2,O=C(NCCOc1ncc(Cl)cc1Cl)c1ccncc1F,-3.03
3,CC(C)N1CCc2c(C#N)c(NCc3ccco3)n3cnnc3c2C1,3.86
4,CCc1ncc2c(n1)CN(Cc1nc(-c3ccsc3)oc1C)CC2,2.25
5,COc1nn(C)cc1C(=O)N1CCC(c2nnc(C3CC3)o2)CC1,-1.47
6,COc1ncc(C2(O)CCN(Cc3ccccc3O)CC2)c(OC)n1,-1.78
7,Cc1ccc(NS(=O)(=O)CC2=NC(=O)n3cccc3C2=O)cc1,-1.02
8,CCc1nccn1C1CCCN(C(=O)c2cn3cccnc3n2)C1 (stereo not given),-1.08
9,CCc1nnc2n1CCN(C(=O)c1ccc3nc(C)c(C)nc3c1)C2,-2.42
10,Cc1ccccc1C(=O)NCc1ccc(N2CCNC(=O)C2)cc1,0.212
11,CC1CN(CC(=O)Nc2nncs2)CCN1Cc1nccn1C (stereo not given),4.22
12,C[C@@H]1CN(C(=O)c2ccc(C#N)nc2)C[C@@]1(O)C1CC1,0.0335
13,Cc1ccc(CN(Cc2cccnc2)C2CC(C)(C)NC(C)(C)C2)s1,3.32
14,Cc1nccn1CC1CCCN1S(=O)(=O)Cc1ccccc1 (stereo not given),-1.4
15,CCC(=O)N1CCCC1c1nccnc1Nc1ncccn1 (stereo not given),1.12
16,CCn1cc(CN2CCCC(c3[nH]ncc3S(C)(=O)=O)C2)cn1 (stereo not given),-1.6
17,CCN1CCN(c2ccc(F)cc2C(C)NCc2ccncc2)CC1 (stereo not given),-0.494
18,Cc1nc(CN2CCCN(CC(=O)Nc3cccnc3)CC2)no1,1.58
19,CC(C)C(=O)NCCCn1ncc2c(Cl)cccc21,16.5
20,CC(NC(=O)NCCCn1ccnc1)c1ccc2c(c1)CCC(=O)N2 (stereo not given),-3.85

# Biological target: Shiga toxin 2 (Escherichia coli O157:H7) (UniProt P09385+P09386)
# Test: E. coli 0.157:H7 Shiga Toxin SOP - stx2 screening assay
# Format: functional
# Set-up: scale not given: direction of the effect not stated beside the values
# Details: 30 µM
row,SMILES,Percent Effect [%]
1,CC1=N[C@@]2(CC[C@@H]3CN(Cc4ccccc4F)C[C@@H]32)C(=O)N1CC1CC1,-2.95
2,Cc1noc(C2CCN(C(=O)c3ccc(N(C)C)nc3)CC2)n1,-12.5
3,Nc1nccc(N2CCCC(CO)(CCOc3ccccc3)C2)n1 (stereo not given),-17.8
4,CC(C)OCCCN1CCCC(c2nc3ccccc3n2C(C)C)C1 (stereo not given),-18.5
5,CC(C)c1ccc(O)c(C(=O)N2CCN(Cc3cscn3)CC2)c1,-7.95
6,O=C(Nc1cccc(N2CCCC2)c1)C1CCCN1c1nccs1 (stereo not given),-4.67
7,Cc1ncc(CNCC2CCCN2c2cccnn2)s1 (stereo not given),-14.7
8,COc1cc(S(=O)(=O)N2CCc3ccc(F)cc32)cc(C(=O)O)c1OC,2.68
9,CN(Cc1ccsc1)C(=O)c1cccc(F)c1,-0.747
10,CC(C)c1cc(NC(=O)CN2CCC(N3CCCCC3)CC2)on1,-28.7
11,CN(CCC(F)(F)F)C(=O)[C@H]1CSCN1C(=O)OC(C)(C)C,-17.7
12,CCc1nc(CN(C)C2CCN(Cc3ccc(C#N)cc3F)C2)no1 (stereo not given),20.3
13,Cn1cc(CN2C[C@@H]3COC[C@@H](C(=O)N4CCCCO4)[C@@H]3C2)cn1,-15.2
14,CC(=O)N1CCn2c(C(=O)N(C)C)cnc2C1,-21.6
15,CC(NC(=O)Cc1cccs1)c1nnc2n1CCCCC2 (stereo not given),5.32
16,CNS(=O)(=O)Cc1ccc(CNc2cncc(-n3cccn3)n2)cc1,-15.6
17,Cc1n[nH]c(C)c1NC(=O)CN1CCn2c(nnc2C(C)C)C1,13.2
18,c1ncn(CC2CCCN(Cc3nc(C4CC4)no3)C2)n1 (stereo not given),-1.62
19,O=C(CCN1C(=O)CCC1=O)Nc1cnn(-c2ccccc2Cl)c1,1.3
20,CN(C)c1ccc(CCCNC(=O)Nc2ccc(C#N)cc2)cc1,-44.4

row,SMILES,Percent Effect [%]
1,CCOCCCNC(=O)c1cn(CC)nc1C,-51.1
2,O=C(NCCOc1ncc(Cl)cc1Cl)c1ccncc1F,1.2
3,CC(C)N1CCc2c(C#N)c(NCc3ccco3)n3cnnc3c2C1,-4.38
4,CCc1ncc2c(n1)CN(Cc1nc(-c3ccsc3)oc1C)CC2,25.2
5,COc1nn(C)cc1C(=O)N1CCC(c2nnc(C3CC3)o2)CC1,-8.92
6,COc1ncc(C2(O)CCN(Cc3ccccc3O)CC2)c(OC)n1,-22.9
7,Cc1ccc(NS(=O)(=O)CC2=NC(=O)n3cccc3C2=O)cc1,-73.8
8,CCc1nccn1C1CCCN(C(=O)c2cn3cccnc3n2)C1 (stereo not given),5.72
9,CCc1nnc2n1CCN(C(=O)c1ccc3nc(C)c(C)nc3c1)C2,7.1
10,Cc1ccccc1C(=O)NCc1ccc(N2CCNC(=O)C2)cc1,-90.8
11,CC1CN(CC(=O)Nc2nncs2)CCN1Cc1nccn1C (stereo not given),12.1
12,C[C@@H]1CN(C(=O)c2ccc(C#N)nc2)C[C@@]1(O)C1CC1,-1.27
13,Cc1ccc(CN(Cc2cccnc2)C2CC(C)(C)NC(C)(C)C2)s1,13.4
14,Cc1nccn1CC1CCCN1S(=O)(=O)Cc1ccccc1 (stereo not given),4.42
15,CCC(=O)N1CCCC1c1nccnc1Nc1ncccn1 (stereo not given),2.75
16,CCn1cc(CN2CCCC(c3[nH]ncc3S(C)(=O)=O)C2)cn1 (stereo not given),-18.8
17,CCN1CCN(c2ccc(F)cc2C(C)NCc2ccncc2)CC1 (stereo not given),14.3
18,Cc1nc(CN2CCCN(CC(=O)Nc3cccnc3)CC2)no1,16.4
19,CC(C)C(=O)NCCCn1ncc2c(Cl)cccc21,-6.02
20,CC(NC(=O)NCCCn1ccnc1)c1ccc2c(c1)CCC(=O)N2 (stereo not given),-22.9

# Reference: ChEMBL document CHEMBL3988442, “University of Dundee, Small-Polar-MMV Screening Library” (2021)
